# Reference: the supplement of paper PMC6992640
# Test system: WHIM30 (cells of a triple-negative basal-like breast cancer xenograft)
# Assay: cell viability of combination (% of vehicle); higher = less cytotoxic
# Conditions: 1 µM; 72 h; partner dose: 10 nM
# Method: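 PDX cells were treated for 72 h with each drug at 1 µM plus carfilzomib (10 nM; 100 nM for WHIM2). Luciferase viability is expressed as percent of vehicle.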
row,SMILES,cell viability of combination
1,CC(C)(C)c1ccc(C(=O)CCCN2CCC(OC(c3ccccc3)c3ccccc3)CC2)cc1 [Ebastine] + CC(C)C[C@H](NC(=O)[C@H](CCc1ccccc1)NC(=O)CN1CCOCC1)C(=O)N[C@@H](Cc1ccccc1)C(=O)N[C@@H](CC(C)C)C(=O)[C@@]1(C)CO1 [Carfilzomib],15.8
2,CN1CCCC1CCOC(C)(c1ccccc1)c1ccc(Cl)cc1.O=C(O)C=CC(=O)O (stereo not given) [Clemastine Fumarate] + CC(C)C[C@H](NC(=O)[C@H](CCc1ccccc1)NC(=O)CN1CCOCC1)C(=O)N[C@@H](Cc1ccccc1)C(=O)N[C@@H](CC(C)C)C(=O)[C@@]1(C)CO1 [Carfilzomib],15.5
3,COc1cc(Nc2ncc(F)c(Nc3ccc4c(n3)N(COP(=O)(O)O)C(=O)C(C)(C)O4)n2)cc(OC)c1OC [Fostamatinib (R788)] + CC(C)C[C@H](NC(=O)[C@H](CCc1ccccc1)NC(=O)CN1CCOCC1)C(=O)N[C@@H](Cc1ccccc1)C(=O)N[C@@H](CC(C)C)C(=O)[C@@]1(C)CO1 [Carfilzomib],16.9
4,COc1cc(Nc2c(C#N)cnc3cc(OCCCN4CCN(C)CC4)c(OC)cc23)c(Cl)cc1Cl [Bosutinib (SKI-606)] + CC(C)C[C@H](NC(=O)[C@H](CCc1ccccc1)NC(=O)CN1CCOCC1)C(=O)N[C@@H](Cc1ccccc1)C(=O)N[C@@H](CC(C)C)C(=O)[C@@]1(C)CO1 [Carfilzomib],20.9
5,CC(C)CC(NC(=O)C(NC(=O)c1cccc(-c2ccccc2)n1)C(C)O)B(O)O (stereo not given) + CC(C)C[C@H](NC(=O)[C@H](CCc1ccccc1)NC(=O)CN1CCOCC1)C(=O)N[C@@H](Cc1ccccc1)C(=O)N[C@@H](CC(C)C)C(=O)[C@@]1(C)CO1 [Carfilzomib],8.71
6,CCCCc1oc2ccccc2c1C(=O)c1cc(I)c(OCCN(CC)CC)c(I)c1.Cl [Amiodarone HCl] + CC(C)C[C@H](NC(=O)[C@H](CCc1ccccc1)NC(=O)CN1CCOCC1)C(=O)N[C@@H](Cc1ccccc1)C(=O)N[C@@H](CC(C)C)C(=O)[C@@]1(C)CO1 [Carfilzomib],20.3
7,C=C1C(=CC=C2CCCC3(C)C2CCC3C(C)C=CC(C)C(C)C)CC(O)CC1O (stereo not given) [Doxercalciferol] + CC(C)C[C@H](NC(=O)[C@H](CCc1ccccc1)NC(=O)CN1CCOCC1)C(=O)N[C@@H](Cc1ccccc1)C(=O)N[C@@H](CC(C)C)C(=O)[C@@]1(C)CO1 [Carfilzomib],17
8,Cc1c(Cl)cccc1Nc1ccccc1C(=O)O [Tolfenamic Acid] + CC(C)C[C@H](NC(=O)[C@H](CCc1ccccc1)NC(=O)CN1CCOCC1)C(=O)N[C@@H](Cc1ccccc1)C(=O)N[C@@H](CC(C)C)C(=O)[C@@]1(C)CO1 [Carfilzomib],20.7
9,Nc1ccc2cc3ccc([NH3+])cc3nc2c1.Nc1ccc2cc3ccc([NH3+])cc3nc2c1.O=S(=O)([O-])[O-] [Proflavine Hemisulfate] + CC(C)C[C@H](NC(=O)[C@H](CCc1ccccc1)NC(=O)CN1CCOCC1)C(=O)N[C@@H](Cc1ccccc1)C(=O)N[C@@H](CC(C)C)C(=O)[C@@]1(C)CO1 [Carfilzomib],11.2
10,CC(C)N=c1cc2n(-c3ccc(Cl)cc3)c3ccccc3nc-2cc1Nc1ccc(Cl)cc1 [Clofazimine] + CC(C)C[C@H](NC(=O)[C@H](CCc1ccccc1)NC(=O)CN1CCOCC1)C(=O)N[C@@H](Cc1ccccc1)C(=O)N[C@@H](CC(C)C)C(=O)[C@@]1(C)CO1 [Carfilzomib],16.7
11,COc1ccc2cc1Oc1ccc(cc1)CC1c3c(cc4c(c3Oc3cc5c(cc3OC)CCN(C)C5C2)OCO4)CCN1C (stereo not given) [Cepharanthine] + CC(C)C[C@H](NC(=O)[C@H](CCc1ccccc1)NC(=O)CN1CCOCC1)C(=O)N[C@@H](Cc1ccccc1)C(=O)N[C@@H](CC(C)C)C(=O)[C@@]1(C)CO1 [Carfilzomib],9.41
12,CC(Oc1cc(-c2cnn(C3CCNCC3)c2)cnc1N)c1c(Cl)ccc(F)c1Cl [(R)-Crizotinib] + CC(C)C[C@H](NC(=O)[C@H](CCc1ccccc1)NC(=O)CN1CCOCC1)C(=O)N[C@@H](Cc1ccccc1)C(=O)N[C@@H](CC(C)C)C(=O)[C@@]1(C)CO1 [Carfilzomib],27.4
13,CO[C@H]1/C=C/O[C@@]2(C)Oc3c(C)c(O)c4c(O)c(c(/C=N/N5CCN(C6CCCC6)CC5)c(O)c4c3C2=O)NC(=O)/C(C)=C\C=C\[C@H](C)[C@H](O)[C@@H](C)[C@@H](O)[C@@H](C)[C@H](OC(C)=O)[C@@H]1C [Rifapentine] + CC(C)C[C@H](NC(=O)[C@H](CCc1ccccc1)NC(=O)CN1CCOCC1)C(=O)N[C@@H](Cc1ccccc1)C(=O)N[C@@H](CC(C)C)C(=O)[C@@]1(C)CO1 [Carfilzomib],21.9
14,CC(C)(C)NC(=O)C1CC2CCCCC2CN1CC(O)C(Cc1ccccc1)NC(=O)C(CC(N)=O)NC(=O)c1ccc2ccccc2n1.CS(=O)(=O)O (stereo not given) [Saquinavir mesylate] + CC(C)C[C@H](NC(=O)[C@H](CCc1ccccc1)NC(=O)CN1CCOCC1)C(=O)N[C@@H](Cc1ccccc1)C(=O)N[C@@H](CC(C)C)C(=O)[C@@]1(C)CO1 [Carfilzomib],22.9
15,CCCCCCCCCCCC1=C(O)C(=O)C=C(O)C1=O [Embelin] + CC(C)C[C@H](NC(=O)[C@H](CCc1ccccc1)NC(=O)CN1CCOCC1)C(=O)N[C@@H](Cc1ccccc1)C(=O)N[C@@H](CC(C)C)C(=O)[C@@]1(C)CO1 [Carfilzomib],17.7
16,COc1cc(C(=O)O)ccc1NC(=O)C1NC(CC(C)(C)C)C(C#N)(c2ccc(Cl)cc2F)C1c1cccc(Cl)c1F (stereo not given) + CC(C)C[C@H](NC(=O)[C@H](CCc1ccccc1)NC(=O)CN1CCOCC1)C(=O)N[C@@H](Cc1ccccc1)C(=O)N[C@@H](CC(C)C)C(=O)[C@@]1(C)CO1 [Carfilzomib],23.5
17,Cc1nc(NC(=O)N2CCCC2C(N)=O)sc1-c1ccnc(C(C)(C)C(F)(F)F)c1 (stereo not given) + CC(C)C[C@H](NC(=O)[C@H](CCc1ccccc1)NC(=O)CN1CCOCC1)C(=O)N[C@@H](Cc1ccccc1)C(=O)N[C@@H](CC(C)C)C(=O)[C@@]1(C)CO1 [Carfilzomib],20
18,O=C1C=CC=CC1=C1NC(=C2C=CC=CC2=O)N(c2ccc(C(=O)O)cc2)N1 [Deferasirox] + CC(C)C[C@H](NC(=O)[C@H](CCc1ccccc1)NC(=O)CN1CCOCC1)C(=O)N[C@@H](Cc1ccccc1)C(=O)N[C@@H](CC(C)C)C(=O)[C@@]1(C)CO1 [Carfilzomib],23.7
19,CCCCCCCCCCCCCCCCOP(=O)([O-])OCC[N+](C)(C)C [Miltefosine] + CC(C)C[C@H](NC(=O)[C@H](CCc1ccccc1)NC(=O)CN1CCOCC1)C(=O)N[C@@H](Cc1ccccc1)C(=O)N[C@@H](CC(C)C)C(=O)[C@@]1(C)CO1 [Carfilzomib],22.7
20,CNC(=O)c1cc(Oc2ccc(NC(=O)Nc3ccc(Cl)c(C(F)(F)F)c3)cc2)ccn1 [Sorafenib] + CC(C)C[C@H](NC(=O)[C@H](CCc1ccccc1)NC(=O)CN1CCOCC1)C(=O)N[C@@H](Cc1ccccc1)C(=O)N[C@@H](CC(C)C)C(=O)[C@@]1(C)CO1 [Carfilzomib],18
